Our source for the growth values is PubChem BioAssay (NCI).

Structures are written as SMILES. The panel holds about 83,000 compounds, 20% with a hit somewhere; the sample as a whole holds those more often.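 How to read the values: 0–100, growth inhibition (40 = 60% inhibited); 0, no net growth; -100 to 0, cell death (-40 = 40% of starting cells died; -100 = all dead).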 Values without a mark were called inactive. Active and inactive are the calls of the source. Rule for the calls: active = growth percent below 10; inactive = the rest.

Holding throughout (experiment): NCI-60 one-dose screen, 48 h (100 = growth as untreated, 0 = no growth, -100 = all killed)
Settings in all cases: 10 µM unless noted

Assay [1] has as its system NCI-H23 lung.
For assay [2], the system named is NCI-H226 lung.
The subject of assay [3] is NCI-H322M lung.
The subject of assay [4] is HOP-62 NSCLC.
Assay [5] relates to NCI-H460 lung.
For assay [6], the system named is NCI-H522 lung.
The test system of assay [7] is A549/ATCC NSCLC.
Assay [8] deals with 786-0 renal.
Assay [9] deals with COLO 205 colon.

As for `COc1ccc(/C=C/c2nc3ccccc3c(=O)n2-c2ccc(C#Cc3ccc(C(C)(C)C)cc3)cc2C)c(OC)c1`, the growth in assay [1] is 94%; in assay [2], 87.3%; in [3], 101%; in assay [4] it was 112%; in [5], 85%; in [6], 70.2%. The values for the growth in assay [7], in assay [8] and in assay [9] were 91.2%, 101% and 97.9%, respectively.

In the case of `COc1cc(NCC(O)CN(CC(C)C)CC(C)C)c2ncccc2c1` (stereo unspecified), the growth in assay [1] was 82%; in assay [2], 74.9%; in assay [3] it was 95.6%; in assay [4], 84.8%; in assay [5] it was 95.4%; in [6], 55.9%. Further, the growth in [7] is 91.6%; in assay [8], 85%; in [9], 81%.

`CC(C)(C)c1nn(-c2ccccc2)c2c1C(=O)CSC(c1ccccc1Cl)N2` (stereo unspecified): the growth in assay [1] is 38.3%; in assay [2], 36.4%; in assay [3] it was 35.1%; in assay [4], 27.6%; in [5], 22.4%; in assay [6], 11.7%. The growth in assay [7] is 39.8%; in assay [8], 25.7%; in assay [9] it was 2.17% (active).

As to `CNC1=C([N+](=O)[O-])C(c2ccccc2O)C(C#N)=C(c2cccs2)O1` (stereo unspecified), the growth in assay [1] is 99.1%; in assay [2] it was 97.5%; in assay [3], 98.6%; in [4], 88%; in assay [5], 105%; in assay [6], 7.12% (active). Also, the growth in assay [7] is 99.7%; in assay [8], 93.2%; in [9], 101%.

With `COc1ccc(Cl)cc1Nc1nc(C(F)(F)F)ccc1C(=O)NN`, the growth was 39.9% in [1]; 24.1% in assay [2]; 4.64% (active) in assay [3]; -30.8% (active) in [4]; 70.3% in [5]; 12.9% in [6]. For the same molecule, the results for the growth in assay [7], in assay [8] and in assay [9] were 47.6%, 2.09% (active) and 12.5%, respectively.

As for `CC(=O)Oc1ccccc1C(=O)Nc1ncc([N+](=O)[O-])s1`, the growth in [1] was 6.3% (active); in [2] it was 63.5%; in assay [3], 10.8%; in assay [4] it was 67.1%; in assay [5], 13.4%; in [6], -15.9% (active). In addition, the growth in [7] is 51.2%; in [8], -11.4% (active); in assay [9], 93.2%.

Regarding `CN(C)c1nc(-c2cccs2)n2nc(-c3ccco3)cc2n1`, the growth in assay [1] was 87.2%; in assay [2], 90.2%; in [3] it was 106%; in assay [4], 106%; in assay [5] it was 98.4%; in [6], 96.2%. Further, the growth is 101% in assay [7], 96.1% in [8] and 126% in assay [9].

As to `C=C[C@H]1CCC/C=C/[C@@H]2C[C@H](O)C[C@H]2[C@H](O)/C=C/C(=O)O1`, the growth is -19.1% (active) in assay [1]; 3.22% (active) in assay [2]; -7.72% (active) in [3]; 33.3% in [4]; 7.05% (active) in [5]; -37.8% (active) in [6]. The results for the growth in assay [7], in [8] and in assay [9] were 8.51% (active), -53.5% (active) and -83.1% (active), respectively.

As to `CC(C)c1cccc(C#N)c1`, the growth is 92.8% in assay [1]; 101% in assay [2]; 109% in assay [3]; 111% in assay [4]; 103% in [5]; 107% in assay [6]. Besides, the growth was 93.5% in assay [7], 102% in assay [8] and 115% in assay [9].

As to `O=C(Nc1ccc(Br)cc1)Nc1cccc(Br)c1`, the growth was 18.4% in assay [1]; 53.1% in assay [2]; 55.4% in assay [3]; 56.6% in assay [4]; 12.2% in assay [5]; -28.5% (active) in [6]. In addition, the results for the growth in [7], in [8] and in [9] were 32.1%, 68.6% and 28.1%, respectively.

`Clc1ccc(Cl)c(N=Cc2ccc3c(c2)OCO3)c1`: the growth in assay [1] is 99.2%; in assay [2] it was 103%; in assay [3] it was 108%; in assay [4] it was 101%; in assay [5], 116%; in assay [6] it was 88.7%. Besides, the growth in [7] is 96.9%; in assay [8], 110%; in assay [9], 109%.

Take `COc1ccc(N=C2CSc3nnc(-c4cc(F)c(Cl)cc4Cl)n3N2)cc1`: the growth in [1] is -22.1% (active); in assay [2], 27.9%; in assay [3], 6.08% (active); in assay [4], -33.7% (active); in assay [5], -63.2% (active); in [6] it was -27.7% (active). In addition, the growth in assay [7] is -21.1% (active); in [8], -44.5% (active); in assay [9], -21.1% (active).

For the molecule `O=C(N/N=C/c1ccccc1O)c1ccncc1`, the growth in assay [1] is 70.9%; in assay [2], 70.1%; in [3], 51.2%; in [4], 43%; in assay [5], 25.7%; in [6] it was -20% (active). Also, the growth is 53.6% in assay [7], 51.1% in assay [8] and 27.4% in [9].

Take `C=CCOC(=O)C1=C(C)NC2=C(C(=O)CC(C)(C)C2)C1c1ccc(OC)cc1` (stereo unspecified): the growth was 104% in [1]; 98.4% in assay [2]; 95.7% in assay [3]; 90% in [4]; 106% in [5]; 82.8% in assay [6]. Also, the growth in [7] is 98.3%; in [8] it was 97.8%; in [9] it was 109%.
